PubChem BioAssay AID2177 (The Scripps Research Institute Molecular Screening Center, 2009)
Out of some 320,000 compounds screened, about 1,200 (0.38%) were called active. Many of the other results were omitted from the sample, so actives are more common in it than they were. Values without a mark were called inactive.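 How the source made its calls: active means inhibition above the screen-wide mean plus 3 SD, limit set per campaign (cut at about 26% in these data); inactive means the rest.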

These compounds were tested against Acyl-protein thioesterase 2 (Homo sapiens) (UniProt O95372) (assay: inhibition of human lysophospholipase 2 – biochemical, fluorescence polarization, FP-Rh probe ABPP, counter-screen for PME1 inhibitor project, primary screen (AID 2177;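 further: 0% = LYPLA2 with DMSO and 100% = wells lacking LYPLA2 enzyme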)). Settings: recombinant LYPLA2, FP-Rh probe fluorescence polarization; at 5.9 µM; hits give high values.
Acyl-protein thioesterase 2 (Homo sapiens), sequence (O95372 whole entry, looked up): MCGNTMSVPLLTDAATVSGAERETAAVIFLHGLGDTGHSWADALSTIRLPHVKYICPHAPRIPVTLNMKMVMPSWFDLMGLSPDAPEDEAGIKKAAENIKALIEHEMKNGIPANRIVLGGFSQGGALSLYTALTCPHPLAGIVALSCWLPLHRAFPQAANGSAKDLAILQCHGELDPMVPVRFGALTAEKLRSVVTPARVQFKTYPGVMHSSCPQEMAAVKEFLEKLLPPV

SMILES	inhibition
O=C(Nc1cccc2ccccc12)N1CCN(Cc2ccc3c(c2)OCO3)CC1	1.22%
CC(=O)c1ccc(N2CCN(S(=O)(=O)c3ccc4c(c3)CC(=O)N4C)CC2)cc1	4.78%
CC(=O)C12CC(C)=C(C)CC1CC1C3CCC4=CC(=O)CCC4(C)C3CCC12C (configuration not stated)	-4.85%
Cc1ccccc1C(=O)N1CCN(c2ccc(NC(=O)c3cccs3)cc2)CC1	2.59%
Cc1nn2c(=O)cc(COC(=O)c3ccc(NC(=O)C(C)(C)C)cc3)nc2s1	31.4% (active)
CCOc1cc(S(=O)(=O)NCc2ccc3c(c2)OCO3)ccc1F	7.67%
Cc1cc(C)c(S(=O)(=O)N2CCC(C(=O)OCc3c(C)noc3C)CC2)c(C)c1	5.23%
CCCCC[C@H]1CN(C2CCCCC2)C(=O)[C@@H]1CC(=O)NCc1ccc(OC)cc1	-3.9%
Cc1onc(C(=O)Nc2ccc3c(c2)OCO3)c1[N+](=O)[O-]	7.4%
Cc1cc(C)c(C#N)c(SCc2[nH]nc3c2C(c2ccccc2)C(C#N)=C(N)O3)n1 (configuration not stated)	55.3% (active)
Cc1nc([N+](=O)[O-])cn1CC(=O)Nc1ccc2c(c1)OCO2	27.6% (active)
Cc1cccc(C)c1OCC(O)CN1CCCCC1 (configuration not stated)	-4.51%
CN1CCN(c2ccc(S(=O)(=O)N3CCOCC3)cc2NC(=O)CCc2ccccc2)CC1	6.09%
CCc1nnc(NC(=O)CSc2nnnn2-c2cccc(C(C)=O)c2)s1	0.16%
CCC(Cc1ccccc1)NS(=O)(=O)c1ccc2c(c1)NC(=O)CS2 (configuration not stated)	1.66%
Cc1cc(C)c(C#N)c(SCc2ccccc2C(=O)O)n1	1.89%
Cc1c(C)c2ccc(OCC(=O)N3CCN(c4cccc(Cl)c4)CC3)cc2oc1=O	49.8% (active)
Nc1nc(SCC(=O)Nc2ccc(Cl)cc2C(F)(F)F)n[nH]1	9.87%
C[C@H](OC(=O)n1ccnc1)[C@@H]1O[C@@]2(C)CCC[C@@H]1O2	3.91%
Cc1ccc(C(c2sc3nc(C)nn3c2O)N2CCN(c3ccc(F)cc3)CC2)cc1 (configuration not stated)	36.7% (active)
Cc1cc(C)n(CC(=O)Nc2ccc([N+](=O)[O-])cc2)n1	-3.9%

SMILES	inhibition
COC(=O)/C(=C1\Oc2ccc(C(C)(C)C)cc2S1)C(F)(F)F	-3.77%
CCOCCCN(C)C1CCN(C(=O)c2oc3ccccc3c2NC(=O)COc2cccc(C)c2)CC1	-6.18%
CCc1ccc(NC(=O)c2ccc(Cn3cc([N+](=O)[O-])cn3)cc2)cc1	32% (active)
O=C(Nc1ccc(N2CCN(C(=O)c3ccccc3)CC2)c(Cl)c1)c1ncn[nH]1	14.6%
O=C(O)CC(Cc1ccccc1)C(=O)Nc1ccc([N+](=O)[O-])cc1 (configuration not stated)	-0.26%
COc1ccc(NC(=O)c2ccccc2[N+](=O)[O-])cc1OC	-0.83%
COCCOC(=O)C1=C(C)NC(=O)NC1c1ccc(Cl)cc1 (configuration not stated)	3.24%
CCOC(=O)CSc1nc2ccc(C)cc2n2cnnc12	-0.15%
COc1ccc(NC(=O)NCCN2CCN(c3ccc(C)cc3)CC2)c(Cl)c1	-3.78%
Cc1cc(OCCCN2CCN(Cc3ccccc3)CC2)ccc1[N+](=O)[O-]	34.3% (active)
Cc1cccc(C(=O)NC(=S)N2CCN(c3ccc([N+](=O)[O-])cc3)CC2)c1	0.8%
CC1CC(NC(=O)/C(C#N)=C/c2ccc[nH]2)CC(C)(C)C1 (configuration not stated)	0.74%
O=C(CCCN1C(=O)c2cccc3cccc(c23)C1=O)N1CCN(Cc2ccc3c(c2)OCO3)CC1	64.2% (active)
COc1cccc(C(=O)Nc2nnc(S(=O)(=O)N3CCOCC3)s2)c1	-0.08%
COc1cccc(-c2nc(CS(=O)CC(=O)NCc3ccc(F)cc3)c(C)o2)c1 (configuration not stated)	10.6%
Cn1nc(C(F)(F)F)c2cc(NC(=O)OCC(C)(C)C)sc21	-2.17%
CC(=O)Nc1cccc(-c2csc(Nc3cccc(C)n3)n2)c1	2.92%
CN(C)CCCn1c(SCc2ccc(Cl)cc2)nnc1-c1ccncc1	2.66%
CCN(CC)C(=O)CSc1nnc(C2CCCCC2)o1	6.58%
Cc1cc(OCCCCOc2ccc(C#N)cc2)ccc1[N+](=O)[O-]	19.5%
COC(=O)c1cccc(-n2[nH]nnc2=S)c1	-1.32%

SMILES	inhibition
COCCn1c(SCC(=O)c2[nH]c(C)c(C(C)=O)c2C)nc2ccccc2c1=O	-1.43%
COc1cnn(-c2ccc([N+](=O)[O-])cc2)c(=O)c1Cl	6.75%
Cc1nn(Cc2ccccc2)c(C)c1CNC(=O)c1ccc(F)c(S(=O)(=O)N2CCOCC2)c1	29.7% (active)
COc1ccc(N2CCN(C(=O)c3ccc(N4CCCCS4(=O)=O)cc3)CC2)cc1	63% (active)
CCOc1[nH]n(-c2ccc(Cl)cc2)c(=O)c1C=Nc1ccc(O)cc1	3.53%
O=C(c1ccc(OC2CCN(Cc3ccccn3)CC2)cc1)N1CCCCCC1	3.95%
N#Cc1ccc(C2=CC(=O)C[C@H](c3ccc(Cl)cc3)C2)cc1	43.3% (active)
O=c1[nH]c2cccnc2n1-c1ccc([N+](=O)[O-])cc1	0.99%
Cc1sc2ncnc(N3CCC(C(=O)Nc4ccc(F)cc4Cl)CC3)c2c1C	-1.19%
CN(CC(=O)NCCc1ccccc1)S(=O)(=O)c1cnc[nH]1	-2.19%
N#CCSc1nn(-c2ccc(F)cc2)c(=S)s1	-7.24%
Nc1nnc(SCC(=O)NC2CCCc3ccccc32)s1 (configuration not stated)	-1.96%
COc1ccc(N2CC(C(=O)NCCN3C(=O)S/C(=C\c4cccnc4)C3=O)CC2=O)c(OC)c1 (configuration not stated)	57.6% (active)
N#Cc1cc([N+](=O)[O-])ccc1Oc1cccc(/C=N/NC(=O)c2ccc(Cl)cc2)c1	36.9% (active)
O=C(Nc1ccccc1N1CCOCC1)c1ccncc1	-4.72%
CCOC(=O)CSc1nnc(-c2ccc([N+](=O)[O-])cc2)o1	-0.42%
CCOc1ccc(NC(=O)CN(C)C(=O)CCSc2ccc(F)cc2)cc1OCC	6.29%
N#CCc1ccc(OC(=O)c2cccnc2)cc1	-0.53%
O=C(NC(Cc1ccccc1)C(=O)O)/C(=C\c1ccccc1)NC(=O)c1ccco1 (configuration not stated)	1.3%
COC(=O)c1cc(NC(=O)c2cccnc2)ccc1N1CCOCC1	2.91%
